# Bioassay records from PubChem.
# DT40 TDP1 CPT: growth inhibition of DT40 Tdp1-/-;hTDP1 cells with camptothecin (screen for TDP1 inhibitors) | hit rate 12% among 420,000 | chicken DT40 Tdp1-/-;hTDP1 cells + 20 nM CPT, ATP luminescence, 48 h | Potency, µM (doses to about 46.2 µM), for the others: at the top dose activity change, negative = growth inhibition, hits mostly inhibitors; note: potency is the fitted concentration of half-maximal effect; % is set by controls: 0 for no effect and ±100 for the full control effect; nearly all actives have a fitted effect of over 55% in size
#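 Chicken DT40 Tdp1-/- cells complemented with human TDP1, 400 cells/well, exposed to compounds plus 20 nM camptothecin for at least 48 h at 37 C; viability read as ATP content by CellTiter-Glo luminescence.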
# HepG2 tox: counter-screen for TGF-b inhibitors: cytotoxicity in HepG2 cells; HepG2 CAGA-GFP viability, ATP luminescence, 18 h; hit rate 0.76% among 410,000; Potency, µM (doses to about 46.1 µM), without a hit: top-dose activity change, negative = cytotoxicity, actives largely listed as cytotoxic; note: potency is the fitted concentration of half-maximal effect
#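 HepG2 CAGA-GFP cells (1000/well, DMEM with 1% FBS) received compound, then TGF-beta at 500 pg/mL final, and were incubated 18 hours at 37 degrees C. Viability was read by CellTiter-Glo luminescence. Media-only wells were set as complete cell-killing and DMSO as no toxicity.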
# DT40 TDP1 no CPT: qHTS for Inhibitors of human tyrosyl-DNA phosphodiesterase 1 (TDP1): qHTS in cells in absence of CPT; DT40 Tdp1-/- hTDP1 cells, no CPT, ATP luminescence, 48 h; Potency, µM (titrated, usually from 46.2 µM), inactives show at the top dose activity change, negative = growth inhibition, usual class: inhibitors; hit rate 15% among 420,000; note: potency is the fitted concentration of half-maximal effect; % is set by controls: 0 for no effect and ±100 for the full control effect; nearly all actives have a fitted effect of over 55% in size
#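 Growth of hTDP1-complemented DT40 Tdp1-knockout cells is measured by ATP luminescence after at least 48 hr compound exposure at 37 °C, with DMSO substituting for the 20 nM CPT used in the parallel screen.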
# IL1B secr inh: inhibitors of inflammasome signaling (IL-1 beta secretion) | THP-1 LPS/ATP IL-1B secretion, AlphaLISA, 16 h; stronger effect = lower value | activity change, % at 57.5 µM | hit rate 4.7% among 360,000; in the data active = activity change below about -50%; inconclusive = mostly about -30% to -49%; note: % is set by controls: 0 for no effect and ±100 for the full control effect
#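 THP-1 cells pretreated 1 hr with compounds (up to 57.5 uM final), then stimulated with LPS (250 ng/mL final) plus ATP (1.25 mM final); secreted IL-1B measured by AlphaLISA after 16 hr, decreased signal indicating inhibition.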
# TGFb inhibitor: TGF-b pathway inhibition. AID 588855. hit rate 1.2% among 410,000. Potency, µM (highest dose often 46.1 µM), for the others: top-dose activity, negative = inhibition, actives largely listed as inhibitors. HepG2 CAGA-GFP TGF-b/SMAD3 reporter, GFP fluorescence, 18 h; TGF-beta stimulated, 500 pg/mL final; note: potency is the fitted concentration of half-maximal effect; % is set by controls: 0 for no effect and ±100 for the full control effect; nearly all actives have a fitted effect of over 65% in size
#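 Cell-based qHTS in HEPG2 carrying a CAGA-GFP Smad reporter; compounds added before 500 pg/mL final TGF-beta, 18 h incubation at 37 degrees C, GFP fluorescence quantified per cell by imaging cytometry.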
# S-ASM inh: inhibitors of human secretory acid sphingomyelinase; P17405; placental ASM, HMU-PC fluorogenic substrate, 60 min; Potency, µM (top dose mostly 57.5 µM), for the others: at the highest dose activity change, negative = inhibition, actives largely listed as inhibitors; hit rate 0.006% among 340,000; note: potency is the fitted concentration of half-maximal effect
# Target sequence (P17405 47-631 limits assumed): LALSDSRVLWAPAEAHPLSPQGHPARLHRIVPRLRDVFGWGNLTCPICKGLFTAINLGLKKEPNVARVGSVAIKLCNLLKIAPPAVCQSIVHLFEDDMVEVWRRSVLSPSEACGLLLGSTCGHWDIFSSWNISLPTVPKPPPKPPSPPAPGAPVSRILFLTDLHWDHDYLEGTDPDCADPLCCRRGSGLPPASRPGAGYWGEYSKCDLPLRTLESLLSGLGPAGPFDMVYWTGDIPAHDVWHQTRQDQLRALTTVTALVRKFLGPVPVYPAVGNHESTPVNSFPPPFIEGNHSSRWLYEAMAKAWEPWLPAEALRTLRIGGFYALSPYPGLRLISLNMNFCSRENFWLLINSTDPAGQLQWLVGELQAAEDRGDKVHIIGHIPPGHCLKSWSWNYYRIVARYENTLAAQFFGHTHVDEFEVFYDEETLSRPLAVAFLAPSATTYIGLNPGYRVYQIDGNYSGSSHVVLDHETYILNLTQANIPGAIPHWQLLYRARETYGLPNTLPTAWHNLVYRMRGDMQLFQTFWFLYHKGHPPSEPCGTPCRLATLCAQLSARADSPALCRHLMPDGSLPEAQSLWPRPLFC
#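 Human placenta-derived ASM enzyme was preincubated with compound for 10 minutes at room temperature, then given fluorogenic substrate HMU-PC0 (9 uM final) for 60 minutes at 37 °C; a pH 10 stop preceded fluorescence reading at Ex 386/Em 447 nm.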
# * hit, by the source's call; ? = inconclusive; nt = not tested or not shown; [ ] = remark or other dose. The list is not random: actives were taken first. Their share in the collection is about 19%. Unless noted, calls come from the whole dose curve; as a rule, active = well fitted curve in the direction sought with a large enough effect; inconclusive = small, poorly fitted or top-dose-only effect, or another doubt; inactive = no such curve, though single readings can be large; an effect the other way counts as inactive or inconclusive.
SMILES,DT40 TDP1 CPT,HepG2 tox,DT40 TDP1 no CPT,IL1B secr inh,TGFb inhibitor,S-ASM inh
Cc1ccc(NC(=O)/C=C/c2ccc(S(=O)(=O)N3CCOCC3)cc2)cc1S(=O)(=O)N(C)C,?,-1.6%,14.6µM*,-5.2,-0.6%,-16.4%
Cc1ccc2nc(CSc3nnc(Nc4ccccc4F)s3)cc(=O)n2c1,?,-22.6%,16.4µM*,0.3,?,-1.2%
CC(C)(C)C(=O)Nc1ccc(Cl)c(-c2nc3ccccc3[nH]2)c1,?,-18.4%,?,nt,-0.1%,nt
CN(C)CCCN(Cc1cc2cc3c(cc2[nH]c1=O)OCO3)C(=S)Nc1ccccc1,-0.4%,1.9%,-4.0%,-62.1*,57.1%,23.5%
CCC(CC)NC(=O)CON=C1c2ccccc2-c2ccccc21,20.6µM*,1.2%,16.4µM*,-15.8,-11.1%,-0.2%
CC1(C)Cc2c(c(N3CCOCC3)nc3sc4c(NN)ncnc4c23)CS1,?,-2.6%,?,64.4,?,3.0%
COc1ccc(S(=O)(=O)N2CCCCC2)cc1NC(=O)C1CC(=O)N(Cc2ccco2)C1 (configuration not stated),0.1%,10.7%,1.1%,-1.2,-5.6%,-0.8%
CC(C)Cc1cc(C(=O)N2CCCC(CO)(Cc3ccc(F)cc3F)C2)n[nH]1 (configuration not stated),?,-19.5%,?,29.8,-21.2%,1.9%
NC(=O)c1ccccc1OCC(=O)N1CCCc2ccccc21,?,-5.2%,?,48.4,14.5%,-1.9%
COC(=O)C1=C(c2ccccc2)c2ccccc2S(=O)(=O)N1CC(=O)Nc1ccc(OC)cc1OC,-3.3%,-1.3%,?,nt,-14.2%,nt
CC1CCN(S(=O)(=O)c2cc(C(=O)N3CCN(c4cccc(Cl)c4)CC3)n(C)c2)CC1,?,-8.2%,18.4µM*,nt,?,nt
O=C(CCc1ccccc1)Nc1ccc(S(=O)(=O)NC2=NCCCCC2)cc1,-1.9%,-3.5%,-26.5%,17.8,?,-5.4%
COc1cccc(NC(=O)c2cccc(C(=O)Nc3cccc(OC)c3)n2)c1,4.7%,19.6%,-16.1%,0.0,3.0%,-19.3%
C=C(C)C(=O)Nc1ccc2nn(-c3ccccc3O)nc2c1,-12.9%,1.9%,?,-8.6,14.3%,nt
Cc1cc(/C=C2\C=Cc3ccccc32)cc(C)c1[N+](=O)[O-],?,-26.6%,?,nt,-9.9%,nt
CC(=O)c1ccc(Nc2nc(C)cc(C)n2)cc1,-6.8%,-3.0%,0.5%,-10.0,0.1%,4.8%
COc1ccc(OCC(=O)Nc2cccc(-c3nc4ccccc4o3)c2)cc1,-28.4%,-43.7%,-16.6%,13.1,-2.2%,-3.1%
COc1ccc(-n2nc(C(=O)NCC(=O)N3CCC(C)CC3)c3ccccc3c2=O)cc1,-4.3%,-24.4%,?,?,-15.3%,4.6%
CCOC(=O)N1CCN(C(=O)Nc2sc3nc4n(c(=O)c3c2C)CCC(C)CC4)CC1 (configuration not stated),?,-4.0%,?,-5.5,-2.8%,-2.3%
COC(=O)C(C(=O)OC)C(C[N+](=O)[O-])c1ccc(OC)c(OC)c1 (configuration not stated),-23.9%,-13.9%,?,52.9,0.7%,0.3%
Cc1ccc(S(=O)(=O)N(C)C[C@H]2Oc3cc(C#CC4CCCC4)ccc3S(=O)(=O)N([C@H](C)CO)C[C@H]2C)cc1,18.4µM*,-31.4%,18.4µM*,-2.3,?,nt
COc1ccc(Nc2nnc(SC(C(=O)Nc3ccc(OC)c(Cl)c3)c3ccccc3)s2)cc1 (configuration not stated),23.1µM*,-19.1%,13µM*,-9.7,5.1%,-13.0%
Cn1c(CC(=O)NNC(=O)c2ccc(F)cc2Cl)nc2ccccc21,16.4µM*,-10.8%,?,7.9,16.7%,7.6%
CNC(CC(=O)c1ccc([N+](=O)[O-])cc1)C(Cl)(Cl)Cl (configuration not stated),2.31µM*,10µM*,2.59µM*,-67.4*,3.16µM*,-1.7%
CC1CN(S(=O)(=O)c2cccc(C(=O)OCCOc3ccccc3)c2)CC(C)O1 (configuration not stated),20.6µM*,-5.0%,?,-3.5,-2.7%,-3.4%
SMILES,DT40 TDP1 CPT,HepG2 tox,DT40 TDP1 no CPT,IL1B secr inh,TGFb inhibitor,S-ASM inh
O=C1NC(=S)N/C1=C/c1cc2c(cc1[N+](=O)[O-])OCO2,4.11µM*,-0.5%,0.581µM*,-9.2,?,4.0%
COc1ccc(CN(C)CC(=O)NCC(=O)Nc2c(C)cccc2C)cc1,-5.5%,-3.7%,-0.3%,11.7,-1.6%,1.6%
COc1cc(CN2CCN(Cc3c[nH]c4ccccc34)CC2CCO)cc(OC)c1 (configuration not stated),13µM*,-18.1%,?,-23.0,9.6%,1.7%
CC(NC(=O)c1ccc2c(c1)sc1nc(-c3ccc(F)cc3)cn12)C12CC3CC(CC(C3)C1)C2 (configuration not stated),-9.6%,-3.8%,-7.1%,nt,0.3%,nt
O=C(Nc1ccc(N2CCOCC2)c(Cl)c1)c1cccnc1Cl,7.9%,-1.4%,-26.5%,-5.9,-3.1%,-1.4%
Cc1ccc(C)c(N2CCN(C(=O)c3cc4c(=O)n(Cc5cccs5)ccc4nc3C)CC2)c1,23.1µM*,16.2%,20.6µM*,nt,10.4%,nt
O=C(CCCN1C(=O)/C(=C\c2cccs2)SC1=S)Nc1ccc(O)cc1,25.9µM*,-9.6%,?,18.0,?,-17.2%
Cc1ccc(S(=O)(=O)N2CCN(C(=O)Cn3c(=O)oc4ccccc43)CC2)c(C)c1,-14.2%,-14.4%,-1.5%,2.2,-2.7%,-0.3%
O=C1C(=O)N(C2CCS(=O)(=O)C2)C(c2cccc(O)c2)/C1=C(/O)c1ccc(Cl)cc1 (configuration not stated),-2.2%,10.0%,26.1%,3.6,1.6%,-1.1%
Cn1c(SCc2ccccc2)nnc1-c1ccc2nonc2c1,-5.2%,20.3%,-17.3%,-1.6,-3.6%,-2.5%
O=C(NCCS(=O)(=O)N1CCN(c2ccccc2)CC1)C1CCCC1,-19.8%,-3.5%,?,-3.6,-12.8%,1.5%
CC(=O)c1ccc(NC(=O)CSC2=Nc3ccccc3N=C(c3ccc(F)cc3)C2)cc1,16.4µM*,0.3%,9.2µM*,nt,?,nt
O=C(c1cccc(S(=O)(=O)Nc2ccc(Br)cc2)c1)N1CCC1,-23.6%,-1.5%,-14.5%,8.3,9.6%,-1.6%
